Here are results for eleven molecules from PubChem BioAssay.

Molecules are shown by their SMILES.

Experiment [1] in a line: NFkB reporter suppression in cystic fibrosis bronchial cells – cell-based, uHTS hits, panel, cytotoxicity readout, dose response (AID 624344). To be noted: CF bronchial epithelial cells, PAF-induced NFkB reporter inhibition, with PAF, run 1; at 79 µM (top of the series).
Experiment in experiment [2]: as above
To be noted: CF bronchial epithelial cells, PAF-induced NFkB reporter inhibition, with PAF, run 2; at 79 µM (top of the series).

Experiment [3] addresses PEG-3 (UniProt Q6IN02). As to the kind of experiment: inhibition of PEG-3 promoter-driven reporter – cell-based, HeLa, luciferase, CREF/GAPDH counter-screen panel, dose response (AID 624167). To be noted: HeLa PEG-Prom luciferase reporter, overnight, CREF/GAPDH counter-screens; run 1, dose range 1, at 100 µM (top of the series).
Experiment [4] has as its target PEG-3 (UniProt Q6IN02). The description is as above. To be noted: HeLa PEG-Prom luciferase reporter, overnight, CREF/GAPDH counter-screens; run 2, dose range 1, at 100 µM (top of the series). For orientation: A reporter such as luciferase makes a cellular process visible.
For experiment [5], the system named is Rat fibroblasts (CREF). The description is as above. To be noted: CREF/GAPDH counter-screens; run 1, dose range 1, at 100 µM (top of the series). For orientation: Counterscreens check selectivity or assay interference.
The subject of experiment [6] is Rat fibroblasts (CREF). Described as above. To be noted: CREF/GAPDH counter-screens; run 2, dose range 1, at 100 µM (top of the series).
For experiment [7], the target named is Tumor necrosis factor receptor superfamily member 10B (Homo sapiens) (UniProt O14763). Description: viability loss of caspase-8 NB7 cells with TRAIL – with/without TRAIL, luminescence panel, confirmation (AID 651596). To be noted: NB7 neuroblastoma + caspase-8, TRAIL sensitization, NB7 Caspase-8, with TRAIL, mean of runs, at 10 µM, stronger effect = higher value.
Experiment in experiment [8]: as above
To be noted: NB7 neuroblastoma + caspase-8, without TRAIL, NB7 Caspase-8, without TRAIL, mean of runs, at 10 µM.

Tumor necrosis factor receptor superfamily member 10B (Homo sapiens), sequence (O14763 whole entry, looked up): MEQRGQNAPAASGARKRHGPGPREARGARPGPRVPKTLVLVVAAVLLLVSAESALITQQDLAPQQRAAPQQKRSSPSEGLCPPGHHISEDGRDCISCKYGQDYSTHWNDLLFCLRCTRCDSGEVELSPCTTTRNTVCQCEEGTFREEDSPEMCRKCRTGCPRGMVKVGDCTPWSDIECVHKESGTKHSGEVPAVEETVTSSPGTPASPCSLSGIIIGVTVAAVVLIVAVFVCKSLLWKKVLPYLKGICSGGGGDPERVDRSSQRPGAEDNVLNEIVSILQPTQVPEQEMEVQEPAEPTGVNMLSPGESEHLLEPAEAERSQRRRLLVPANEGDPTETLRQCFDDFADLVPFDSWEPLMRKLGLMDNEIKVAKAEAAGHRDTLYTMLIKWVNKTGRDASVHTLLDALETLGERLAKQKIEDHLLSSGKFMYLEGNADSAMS
PEG-3, sequence (Q6IN02 whole entry, looked up): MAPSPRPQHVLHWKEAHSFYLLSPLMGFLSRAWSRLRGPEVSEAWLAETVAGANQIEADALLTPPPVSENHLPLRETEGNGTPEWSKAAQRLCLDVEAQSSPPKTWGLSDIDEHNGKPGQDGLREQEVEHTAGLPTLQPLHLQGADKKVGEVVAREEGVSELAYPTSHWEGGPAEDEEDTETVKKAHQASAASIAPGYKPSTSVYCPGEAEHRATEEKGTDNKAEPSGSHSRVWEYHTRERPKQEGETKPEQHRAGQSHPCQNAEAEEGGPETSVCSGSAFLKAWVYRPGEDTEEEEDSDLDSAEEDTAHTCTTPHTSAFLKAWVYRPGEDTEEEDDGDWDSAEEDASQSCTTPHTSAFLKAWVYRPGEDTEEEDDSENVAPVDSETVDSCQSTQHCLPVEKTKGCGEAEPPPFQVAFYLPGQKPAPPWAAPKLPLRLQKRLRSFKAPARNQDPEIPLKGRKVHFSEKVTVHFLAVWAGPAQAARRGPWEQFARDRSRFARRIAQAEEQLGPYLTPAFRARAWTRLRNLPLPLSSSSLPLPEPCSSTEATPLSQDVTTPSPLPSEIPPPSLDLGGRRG

Turning to `C[C@H]1CCCC(=O)CCC/C=C/c2cc(O)cc(O)c2C(=O)O1`, the inhibition – broadly, the relative decrease from the control value, in per cent – in experiment [1] came out at 102%; in experiment [2] it was 114%.

Take `CCC1(OC(=O)CN)C(=O)OCc2c1cc1n(c2=O)Cc2cc3ccccc3nc2-1` (stereo unspecified): the inhibition with PEG-3 [3] was 100%; with PEG-3 [4], 96.5%; in the experiment on Rat fibroblasts (CREF) [5], 65.4%; with Rat fibroblasts (CREF) [6] it was 72%.

`O=C1NC2C(=CC(O)C(O)C2O)c2cc3c(c(O)c21)OCO3` (stereo unspecified): the inhibition in the experiment with PEG-3 [3] worked out at 99.4%; with PEG-3 [4] it was 94.9%.

As for `CC1=CC2OC3CC4OC(=O)C=CC=CC(C(C)O)OCC(O)C(C)CC(=O)OCC2(CC1O)C4(C)C31CO1` (stereo unspecified), the inhibition in the experiment with PEG-3 [3] is 101%; with PEG-3 [4], 99.3%. The activity in experiment [7] came out at 92.3%; in experiment [8], 97.7%.

With `COc1cccc(C2CC3C(=O)C=CC2N3Cc2ccccc2)c1` (stereo unspecified), the inhibition with PEG-3 [3] was 101%; with PEG-3 [4] it was 100%.

On to `CC(=O)OC1(C)CC(C)C(=O)C(C(O)CC2CC(=O)NC(=O)C2)C1` (stereo unspecified), for which the inhibition amounted to 96.1% with PEG-3 [3]; 94.4% with PEG-3 [4]; 61.8% in the experiment on Rat fibroblasts (CREF) [5]; 56.4% with Rat fibroblasts (CREF) [6]; 117% in experiment [1]; 108% in experiment [2].

As for `CCN(CC)C(=O)Cn1cc(/C=C2\C(=O)NC(=O)N(c3ccccc3F)C2=O)c2ccccc21`, the inhibition with PEG-3 [3] came out at 102%; in the experiment with PEG-3 [4] it was 98.9%.

As for `CC(=O)OC(C)(C)/C=C/C(=O)C(C)(O)C1[C@H](O)C[C@@]2(C)C3CC=C4C(CC[C@@H](O)C4(C)C)[C@]3(CO)C(=O)C[C@]12C` (stereo partly specified), the inhibition with PEG-3 [3] amounted to 102%; with PEG-3 [4], 101%. For the same molecule, the activity in experiment [7] came to 43.7%; in experiment [8], 71.7%.

Regarding `C[C@@H]1O[C@@H](O[C@@H]2C=C3CCC4C(CC[C@]5(C)[C@@H](c6ccc(=O)oc6)CC[C@]45O)[C@@]3(C)CC2)[C@H](O)[C@H](O)[C@H]1O` (stereo partly specified), the inhibition with PEG-3 [3] was determined as 99.3%; in the experiment with PEG-3 [4], 98.5%. The activity in experiment [7] was found to be 82.2%; in experiment [8], 91.8%.

Consider `CCOC(=O)c1c(-n2c(C)cc(C=C3C(=O)NC(=S)NC3=O)c2C)sc2c1CCCC2`, for which the inhibition with PEG-3 [3] was 96.7%; in the experiment with PEG-3 [4], 101%; in the experiment on Rat fibroblasts (CREF) [5] it was 95.9%; with Rat fibroblasts (CREF) [6], 97.3%.

Take `C=CC[C@@H](CC/C=C/C=C/CC/C=C\[C@@H]1CSC([C@@H]2C[C@@H]2C)=N1)OC`: the inhibition in experiment [1] stood at 91.9%; in experiment [2], 64.9%.
